Assay results taken from PubChem BioAssay AID1347426 (Functional Genomics Laboratory (NCATS/FGL), 2020).
In all, about 31,000 sequences went through this assay and about 1,400 (4.5%) were called active. This excerpt belongs to a sample that is enriched for actives. Unmarked numbers belong to inactive results.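 How the source made its calls: active means median seed-adjusted z-score above 1 or below -1; inactive means the rest.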

Assay: Novel Modifiers of Survival Motor Neuron (SMN) Protein: Gene Identification via Genome-wide siRNA Screen;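 further: luminescence tracks full-length SMN protein made from the SMN2 reporter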
Conditions: HEK293T SMN2-luciferase reporter, siRNA knockdown, 72 h; actives lie on both sides
Outline: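 Genome-wide siRNA screen (10418 genes, 3 siRNAs each, 1 pmol per well) by reverse transfection in HEK293T cells stably carrying an SMN2-luciferase reporter; luminescence after 72 hours, normalized to negative-control siRNA, log10-transformed, MAD-scored.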

Sequence | median seed-adjusted z-score
GGAUGAUUAUGCUAAUCUATT against GGPS1 | -0.372
CCAAGACGAUGAGAGUAUATT against UGCGL2 | -0.456
UAAGAACACCGUUACCCAATT against NLGN4X | -0.1
CCAGUUCUUUAGGAUCUAUTT against GPR141 | -0.777
CGUCAAAUUUUUGCACAAATT against GPR176 | 0.0782
CCAGAUAAAUCUAUAGCAATT against RCOR1 | -1.13 (active)
CGUGGGUAAUGAUGCGGAATT against TOM1 | 0.774
GGAUUUAUCAGAACCUUUATT against SLC25A15 | -0.0116
UCCCAGUUCUGAUACAUAUTT against SAE1 | 0.831
CUCUUUCAAGUAUGAGACATT against INHA | 0.231
CCAUAACCGCCACACCCUUTT against GPR153 | -1.08 (active)
GGAACAAACCCUUAGCUAATT against SLITRK1 | 0.215
GGUUCUCAGGAGCACCAGATT against OASL | 1.02 (active)
CGGAUGUUCUUUACACUAUTT against HNRNPL | 1.04 (active)
GGUAUCACCUAUACAGAAATT against FKBP11 | -0.085
CUCUGGGAGUCACGACUUUTT against GPR37L1 | -0.0348

Sequence | median seed-adjusted z-score
GCCUCUACAUCUAGUGAUATT against JMJD1C | 0.0338
CCUACUACCUCAAACACCATT against SYVN1 | -1.41 (active)
GAAGCUUGAGGAACACGAATT against GOLGB1 | 0.0851
CGCGUUCUUCGAUAUGGUATT against PCDHGB6 | 0.34
GGAACAAGAGUGGACGGAATT against PIAS3 | -0.216
CAUGGAAGAUCUGACCAUATT against MEOX2 | 1.36 (active)
GCAGAUUUUGAGCAACUGATT against TRIM5 | 0.0758
GGACAAUCCUUUCAUUAAUTT against HTR3C | -0.221
CGGCUUGAAUUUGAUCUAUTT against AASDHPPT | 0.64
GGGCAUGUUUCGUACCGUUTT against MYH10 | 0.0877
GCAUUGGUCUAGAGCUUUATT against SCPEP1 | -0.99
GAUGGACAUUGAUAGCGAUTT against DTX3L | 0.0785
CUACUUUCGAGACUACUUUTT against DGAT2 | 0.195
GCUACACUCAACUACCUGATT against ADCY5 | -0.123
UGUCCACGGUUAAAAUUAUTT against CCL16 | -0.308
CCUUUACGUUCAAAUCACATT against ZNF268 | 0.0358
